Screening data deposited in PubChem BioAssay by National Center for Advancing Translational Sciences (NCATS).
12-LOX inh = ALOX12 (human) lipoxygenase inhibition; AID 1671190; Potency, µM (series often up to 108 µM), inactives show top-dose activity change, negative = inhibition, most hits filed as inhibitors; purified 12hLO, xylenol orange hydroperoxide absorbance; 580,000 compounds, 1.1% hits; further: on the % scale 0 is the no-effect control and ±100 the full control effect
Target sequence (P18054 whole entry, looked up): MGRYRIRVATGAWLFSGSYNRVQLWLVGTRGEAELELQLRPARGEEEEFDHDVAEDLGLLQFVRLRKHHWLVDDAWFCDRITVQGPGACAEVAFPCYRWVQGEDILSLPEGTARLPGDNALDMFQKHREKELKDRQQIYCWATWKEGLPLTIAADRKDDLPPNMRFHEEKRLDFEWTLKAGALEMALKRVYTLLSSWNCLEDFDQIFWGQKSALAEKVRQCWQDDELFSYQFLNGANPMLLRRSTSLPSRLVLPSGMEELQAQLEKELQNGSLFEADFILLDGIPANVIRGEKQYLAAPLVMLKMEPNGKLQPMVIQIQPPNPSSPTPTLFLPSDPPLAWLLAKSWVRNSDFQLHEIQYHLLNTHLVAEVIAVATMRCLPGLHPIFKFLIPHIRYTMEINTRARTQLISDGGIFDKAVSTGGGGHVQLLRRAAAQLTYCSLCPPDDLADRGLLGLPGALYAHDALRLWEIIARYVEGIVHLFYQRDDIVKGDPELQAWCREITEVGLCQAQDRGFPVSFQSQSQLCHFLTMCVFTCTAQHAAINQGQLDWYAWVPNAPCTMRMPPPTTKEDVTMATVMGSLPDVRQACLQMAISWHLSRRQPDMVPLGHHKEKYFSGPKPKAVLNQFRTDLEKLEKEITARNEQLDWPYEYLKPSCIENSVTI
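Purified human 12hLO at 150 nM in 25 mM Hepes, 0.01% Triton X-100, pH 7.0, preincubated 15 min at room temperature with compound. Reaction started with 40 uM arachidonic acid, 30 min at room temperature. Hydroperoxide measured by Fe-xylenol orange, 573/405 nm absorbance ratio.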
KB-3-1 cytotox = KB-3-1 parental cell cytotoxicity; KB-3-1 viability, CellTiter-Glo ATP luminescence, 72 h; Potency, µM (series often up to 46.1 µM), usual class: cytotoxic; 400,000 compounds, 1.4% hits; AID 1347075; further: on the % scale 0 is the no-effect control and ±100 the full control effect; nearly all actives have a fitted effect of over 60% in size
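Here the drug-naive KB-3-1 line serves as comparator for MDR sub-line selectivity; cells received compound titrations, 72 h at 37 °C, then CellTiter-Glo readout.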
SW480 rereplic = induces DNA re-replication in SW480 colon adenocarcinoma cells | 340,000 compounds, 1.8% hits | SW480 DNA re-replication, Hoechst DNA content imaging, 48 h | Potency, µM (series often up to 46.1 µM), without a hit: top-dose re-replication activation, most hits filed as activators; further: % of control where 0% means no effect; nearly all actives have a fitted effect of over 55% in size
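250 cells/well; 23 nL cpd via pin tool; 48 hr, 37 C, 5% CO2; Hoechst 40 min; imager read of total nuclear intensity, ex 405/em 500-530 nm.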
MCF10A rerep = DNA re-replication induction in MCF 10a cells | MCF 10A DNA re-replication, Hoechst nuclear intensity, 48 h | Potency, µM (series often up to 46.1 µM), inactives show at the top dose activity, positive = re-replication, actives largely listed as activators | 350,000 compounds, 2.9% hits | AID 624296; further: % of control where 0% means no effect; nearly all actives have a fitted effect of over 50% in size
KB-V1 cytotox = KB-V1 MDR subline cytotoxicity; 400,000 compounds, 3.4% hits; Potency, µM (highest dose often 46.1 µM), actives largely listed as cytotoxic; KB-V1 MDR cells viability, CellTiter-Glo, 72 h; further: on the % scale 0 is the no-effect control and ±100 the full control effect; nearly all actives have a fitted effect of over 60% in size
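Readout: CellTiter-Glo luminescence, 10 min after addition. Cells: KB-V1 MDR subline, 72 h at 37 degrees C with compound. Analysis: corrected, normalized data fitted to concentration-effect curves.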
PINK1 expr mod = PINK1 expression modulation | PINK1 immunofluorescence, high-content cytometry, 24 h | Potency, µM (series often up to 76.6 µM), without a hit: at the highest dose activation (PINK1 increase), most hits filed as activators | 410,000 compounds, 0.2% hits | AID 624263; active means well fitted activation curve with a large enough effect; inconclusive means small, poorly fitted or top-dose-only effect; cell line not stated here; further: % of control where 0% means no effect; nearly all actives have a fitted effect of over 65% in size
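PINK1 protein, normally rapidly degraded, was detected by immunofluorescence after 24 hour compound treatment of a stable cell line. Titration data (5 concentrations) came from laser-scanning cytometry, with CCCP-treated wells as controls.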
* = called active by the depositor; i = inactive; ? = inconclusive; . = no result shown; [ ] = remark or other dose. This is a sample that favours compounds with a hit; in the whole collection about 5.8% have one here. Unless noted, the call rests on the fitted dose curve; in most records, active means well fitted curve in the direction sought with a large enough effect; inconclusive means small, poorly fitted or top-dose-only effect, or another doubt; inactive means no such curve, though single readings can be large; an effect the other way counts as inactive or inconclusive. Potency means the concentration at half of the fitted maximal effect.

SMILES	12-LOX inh	KB-3-1 cytotox	SW480 rereplic	MCF10A rerep	KB-V1 cytotox	PINK1 expr mod
COc1ccccc1C(=O)Nc1nnc(SCC(=O)Nc2ccc3c(c2)oc2ccccc23)s1	-3%	i	0%	3%	18µM*	16%
O=C(Oc1ccc(-c2ccccc2)cc1)C(c1ccccc1)c1ccccc1	13%	.	.	.	.	.
S=c1[nH]nc(-c2ccccc2)n1/N=C/c1ccc(Cl)cc1	22µM*	i	-20%	-13%	i	4%
O=C(Oc1cccc2cccnc12)c1cccc([N+](=O)[O-])c1	?	i	?	?	?	2%
C=CCc1c(C)c2ccc(OCC(=O)c3ccccc3)cc2oc1=O	19%	.	.	.	.	.
O=C(COC(=O)c1cc([N+](=O)[O-])ccc1NCCO)NCc1cccs1	-7%	i	-40%	0.65µM*	i	2%
O=C(N/N=C/c1cccc(C(F)(F)F)c1)c1cccs1	-9%	.	.	.	.	.
COc1ccc(OC)c(C(=O)/C=C/c2cccnc2)c1	?	?	21µM*	12µM*	?	-2%
Cc1ccc2nc(NCc3ccccc3)c(C#N)cc2c1	-10%	i	?	15µM*	i	4%
CCOP(=O)(OCC)c1nc(-c2cccc3ccccc23)oc1NCc1ccc(OC)cc1	?	i	18µM*	?	i	1%
Cc1cc(Cn2cc3c4c(cccc42)[C@H](CC(C)C)N[C@H](C(=O)NCC2CC2)C3)no1	-2%[176 µM]	.	.	.	.	.
C=CCNC(=S)N/N=C/c1ccc(N(CC)Cc2ccccc2)cc1	50µM*	?	18µM*	?	13µM*	0%
O=C(C=P(c1ccccc1)(c1ccccc1)c1ccccc1)c1ccccc1-c1ccccc1C(=O)C=P(c1ccccc1)(c1ccccc1)c1ccccc1	?	?	13µM*	63%	i	-2%
CC1=NN(C(=O)CSCc2ccccc2Cl)C(O)(C(F)(F)F)C1 (centres undefined)	7%	.	.	.	.	.
S=C(Nc1ccc(Nc2ccccc2)cc1)NC1CCCCCC1	45µM*	?	21µM*	13%	?	?
O=C(Nc1nc(-c2ccccn2)cs1)c1ccc(Br)s1	3%	i	2.1µM*	26µM*	1.3µM*	3%[38.3 µM]
CC(C)N1C(=O)S/C(=C/c2ccc3c(c2)n(C)c(=O)n3C)C1=O	-1%	i	?	?	?	3%
COc1cc(C(=O)Oc2ccccc2/C=N/NC(=O)c2ccc(Cl)cc2)cc(OC)c1OC	18%	5.2µM*	?	?	?	3%
CCOC(=O)[C@]12CCC=C1N(Cc1ccc(Cl)cc1Cl)C(=O)[C@H](CC(=O)NCc1ccccc1)C2	-7%	i	.	.	?	0%
Clc1ccc(-c2nc3ccncc3[nH]2)cc1	-18%	?	-13%	2%	18µM*	-2%
CCOc1cc(C2C3=C(CC(C)(C)CC3=O)OC3=C2C(=O)CC(C)(C)C3)ccc1OC(C)=O	73%	.	.	.	.	.
CC1CCC(C(C)C)C(OC(=O)COC(=O)c2cccn2C)C1 (centres undefined)	11%	i	-4%	?	i	2%
COc1cc(NS(=O)(=O)c2ccc(NC(=S)NC(=O)C(C)(C)C)cc2)nc(OC)n1	?	i	-4%	-20%	i	4%[38.3 µM]
Cc1ccc(NC(=O)N2CCN(Cc3ccc(Cl)s3)CC2)cc1	6%	.	.	.	.	.
O=C(NCC1CC1)c1cnc(N2CCN(Cc3cccc(F)c3)C2=O)s1	21%	.	.	.	.	.
SMILES	12-LOX inh	KB-3-1 cytotox	SW480 rereplic	MCF10A rerep	KB-V1 cytotox	PINK1 expr mod
Cc1ccn2c(Nc3ccc4c(c3)OCO4)c(-c3ccccn3)nc2c1	20%	?	14%	-3%	i	40µM*
N#C/C(=C/c1cccc(/C=C(/C#N)c2nc3ccccc3[nH]2)c1)c1nc2ccccc2[nH]1	-29%	.	.	.	.	.
O=C(Nc1ccc(N2CCN(C(=O)c3cccs3)CC2)cc1)c1ccc([N+](=O)[O-])o1	77%	.	.	.	.	.
COc1cc(OC)c(NS(=O)(=O)c2ccc3c(c2)NC(=O)CCS3)cc1Cl	?	18µM*	.	.	?	-1%
CCOc1ccccc1N1C(=O)CC(Sc2nc(C)c3cc(OC)ccc3n2)C1=O (centres undefined)	-16%	.	.	.	.	.
CC(=O)c1cccc(-c2ccnc3c2CC(C(=O)Nc2ccc4c(c2)OCO4)O3)c1 (centres undefined)	13%	6.5µM*	.	.	?	7%
CCOC(=O)C1=CC[C@@H](c2ccccc2Cl)N(S(=O)(=O)c2ccc(C)cc2)[C@H]1C(=O)OCC	3%	?	0%	4%	16µM*	-1%
FC(F)(F)c1cccc(Cn2ccc3ccccc32)c1	-9%	.	.	.	.	.
CCOC(=O)C1CCCN(C(=O)c2cc3c(C)nc4ccccc4c3o2)C1 (centres undefined)	4%	i	-1%	20%	13µM*	3%[38.3 µM]
COc1ccc(C(=O)NC(=S)NNC(=O)c2ccc(NC(C)=O)cc2)cc1Br	13µM*	i	-62%	20%	?	2%
COCc1cc(C)nc(OCC(=O)N/N=C/c2ccc(OC)c(OC)c2)c1C#N	-6%	i	10%	?	i	2%
Cc1sc2ncnc(N3CCC(C(=O)Nc4ccccc4C(C)(C)C)CC3)c2c1C	-10%	i	?	18%	?	1%
COc1ccc2[nH]c3c(=O)n(/N=C/[C@H]4C(C)C=C(C)CC4C)c(=O)[nH]c3c2c1 (some centres undefined)	?	?	18µM*	12µM*	i	-1%
C/C(=N\N1CCN(C2c3ccccc3-c3ccccc32)CC1)c1ccncc1	?	?	-2%	15%	18µM*	0%
COc1ccc(C2=NN3C(=O)c4ccccc4C3C2)cc1 (centres undefined)	23%	.	.	.	.	.
N#Cc1cccc(NC(=O)CSc2ccccc2)c1	-27%	i	-6%	14%	?	1%[38.3 µM]
Cc1cc(=O)n(CCCO)c(O)c1C#N	?	i	-7%	0%	i	0%
CN(Cc1ccc(Br)cc1)CC(O)COc1cccc(Br)c1 (centres undefined)	0.89µM*	i	-7%	?	i	6%
CCOC(=O)c1cc2c(ccn2C)n1CC(=O)N(C)C	?	i	-9%	0.65µM*	?	0%
Cc1ccc(-c2nnc(Sc3nc4ccccc4o3)c3ccccc23)cc1	1%	i	?	8.2µM*	i	?
Cc1ccc(-c2[nH]ncc2/C=N/n2c(COc3ccccc3)nc3ccccc3c2=O)cc1	11%	?	?	18µM*	?	-1%
NCc1oc(-c2ccccc2)cc1C(=O)O	10µM*	i	-16%	12%	i	2%
Cc1ccccc1-c1nc(S(=O)(=O)c2ccccc2)c(NCCCN2CCOCC2)o1	-5%	23µM*	5%	-3%	i	0%
O=C(Nc1ccccc1)C1Cc2c(-c3cccc(F)c3)ccnc2O1 (centres undefined)	-9%	i	.	.	i	3%
CC(C)c1cccc(-c2ccc3c(c2)S(=O)(=O)c2cccc(C(=O)NCc4ccccc4)c2C3=O)c1	-8%	?	-6%	?	?	10%
Cc1ccc(NC(=O)CSc2nnc(-c3cnccn3)n2Cc2ccco2)cc1	-10%	i	-3%	11%	7.3µM*	-3%[38.3 µM]
